8 compounds from PubChem BioAssay (Tox21) can be followed below.

Inconclusive results are not listed. Active and inactive are the calls of the source. Unless noted, calls follow the shape of the full dose curve.

The nature of assay [1]: Nuclear factor erythroid 2-related factor 2/antioxidant responsive element (Nrf2/ARE) small molecule agonists: qHTS cell viability counter screen in human keratinocytes (AID 1919968; active = well fitted curve in the direction sought with a large enough effect in the repeat runs; an effect the other way counts as inactive or inconclusive; also: nearly all actives have a fitted effect of over 55% in size; also: potency is read from the fitted curve at half-maximal effect). The gist of the method:
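Viability counter-screen: KeratinoSens reporter cells, DMSO-delivered compounds, 23 h at 37 C, CellTiter-Fluor fluorescence.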
A general note: qHTS replaces the single test concentration by a dilution series.

Assay [2] can be described thus: Nuclear factor erythroid 2-related factor 2/antioxidant responsive element (Nrf2/ARE) small molecule agonists: luciferase reporter gene qHTS assay in human keratinocytes (AID 1919969). Also: nearly all actives have a fitted effect of over 35% in size. Also: potency is read from the fitted curve at half-maximal effect. A general note: In a reporter assay the amount or activity of a reporter protein is the signal.
For assay [3], the target named is Gonadotropin-releasing hormone receptor (Homo sapiens) (UniProt P30968). The assay is described as follows: Human gonadotropin-releasing hormone receptor (GnRHR) small molecule agonists, calcium flux assay in GnRHR-HEK293 cells (AID 1920063). Also: nearly all actives have a fitted effect of over 35% in size. Also: potency is read from the fitted curve at half-maximal effect. The essentials: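 Tox21-format agonist screen using human GnRHR-expressing HEK293 cells and a fluorescent calcium dye; kinetic 3-min fluorescence reading after compound addition, 15-point concentration series run in triplicate.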
Sequence of Gonadotropin-releasing hormone receptor (Homo sapiens) (P30968 whole entry, looked up): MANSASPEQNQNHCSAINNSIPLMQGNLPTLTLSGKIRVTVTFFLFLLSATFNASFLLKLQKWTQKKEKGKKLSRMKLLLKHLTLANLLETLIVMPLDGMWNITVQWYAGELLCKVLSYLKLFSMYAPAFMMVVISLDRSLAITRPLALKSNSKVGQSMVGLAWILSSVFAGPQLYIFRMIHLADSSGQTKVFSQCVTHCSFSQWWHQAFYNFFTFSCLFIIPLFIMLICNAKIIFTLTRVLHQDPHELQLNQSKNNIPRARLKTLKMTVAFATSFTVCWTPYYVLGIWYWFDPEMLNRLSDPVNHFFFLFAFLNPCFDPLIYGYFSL
(Calcium flux is commonly read through the fluorescence of an indicator in the cells.)

For assay [4], the target named is KiSS-1 receptor (Homo sapiens) (UniProt Q969F8). The assay is described as follows: Human kisspeptin (KISS1R) small molecule agonists, calcium flux assay in KISS1R-HEK293 cells (AID 1920064; active = well fitted curve in the direction sought with a large enough effect in the repeat runs; an effect the other way counts as inactive or inconclusive). The gist of the method:
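Intracellular calcium mobilization in KISS1R-HEK293 cells was recorded by fluorescence (Ex/Em 480/540) for 3 min following compound addition to cells pre-loaded 1 h with calcium dye.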

Assay [5] can be described thus: G protein-coupled receptor (GPCR) small molecule agonists, calcium flux assay: HEK293 wild type cell line counter screen (AID 1920065). The essentials:
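In this agonist-mode screen, ATP is the positive control and DMSO the vehicle. Cells grow 18 h before a 1 h dye incubation at 37 C; signal is taken at Ex/Em 480/540 over 3 min.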

Assay [6] in a line: p53 small molecule agonists, cell-based qHTS assay with human liver microsomes: qHTS cell viability counter screen (AID 1963579). Also: nearly all actives have a fitted effect of over 45% in size. The gist of the method: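 p53RE-bla cells, 4,000/well, dosed 5 hours after plating, with human liver microsomes (0.5 mg/mL final) plus NADPH (0.5 mg/mL final), 16 hours at 37 C. Viability read as CellTiter-Glo luminescence after 30 min at room temperature.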

The nature of assay [7]: p53 small molecule agonists, cell-based qHTS assay with rat liver microsomes: qHTS cell viability counter screen (AID 1963580). Also: nearly all actives have a fitted effect of over 45% in size. Also: potency is read from the fitted curve at half-maximal effect. The gist of the method: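 HCT-116 p53RE-bla, 4,000 cells/well, 5 h pre-incubation; cpd + rat liver microsomes 0.5 mg/mL + NADPH 0.5 mg/mL (final); 16 h, 37 C; CellTiter-Glo, 30 min RT; luminescence.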
Assay [8] in a line: p53 small molecule agonists, cell-based qHTS assay: qHTS cell viability counter screen (AID 1963581). Also: nearly all actives have a fitted effect of over 45% in size. Also: potency is read from the fitted curve at half-maximal effect. The gist of the method:
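Compounds are pinned onto HCT-116 p53RE-bla cells and left 16 h at 37 C. Following the reporter FRET read, ATP is quantified by CellTiter-Glo luminescence after 30 min at room temperature.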

Assay [9] addresses 5-hydroxytryptamine receptor 2A (Homo sapiens) (UniProt P28223). The assay is described as follows: 5-hydroxytryptamine receptor 2A (HTR2A) small molecule antagonists, cell-based qHTS assay (AID 1963586). Also: nearly all actives have a fitted effect of over 45% in size. The essentials: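 Antagonist-mode intracellular calcium assay: DOI (4 nM) added after 5 min compound pre-incubation at room temperature to dye-loaded HTR2A-CHO cells. Fluorescence followed for 3 min, sampled every second.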

The target is the same in assay [10]. The assay is described as follows: 5-hydroxytryptamine receptor 2A (HTR2A) small molecule agonists, cell-based qHTS assay (AID 1963587). Also: nearly all actives have a fitted effect of over 30% in size. The essentials:
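Kinetic calcium-flux fluorescence (2 min, 1 sec intervals) after compound addition in agonist mode. HTR2A-CHO cells were cultured 18 h, then dye-loaded 1 h at 37 C.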

In assay [11] the target is Muscarinic acetylcholine receptor M1 (Homo sapiens) (UniProt P11229). The assay is described as follows: Cholinergic receptor muscarinic 1 (CHRM1) small molecule antagonists, cell-based qHTS assay (AID 1963588). Also: nearly all actives have a fitted effect of over 40% in size. Also: potency is read from the fitted curve at half-maximal effect. The gist of the method: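 CHRM1-CHO calcium-flux assay, antagonist mode. Cells were seeded 18 h, dye-loaded 1 h at 37 C and given compound for 5 min at RT, then acetylcholine was added at 50nM. FDSS fluorescence was read 3 min; 15 concentrations, three runs.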
Sequence of Muscarinic acetylcholine receptor M1 (Homo sapiens) (P11229 whole entry, looked up): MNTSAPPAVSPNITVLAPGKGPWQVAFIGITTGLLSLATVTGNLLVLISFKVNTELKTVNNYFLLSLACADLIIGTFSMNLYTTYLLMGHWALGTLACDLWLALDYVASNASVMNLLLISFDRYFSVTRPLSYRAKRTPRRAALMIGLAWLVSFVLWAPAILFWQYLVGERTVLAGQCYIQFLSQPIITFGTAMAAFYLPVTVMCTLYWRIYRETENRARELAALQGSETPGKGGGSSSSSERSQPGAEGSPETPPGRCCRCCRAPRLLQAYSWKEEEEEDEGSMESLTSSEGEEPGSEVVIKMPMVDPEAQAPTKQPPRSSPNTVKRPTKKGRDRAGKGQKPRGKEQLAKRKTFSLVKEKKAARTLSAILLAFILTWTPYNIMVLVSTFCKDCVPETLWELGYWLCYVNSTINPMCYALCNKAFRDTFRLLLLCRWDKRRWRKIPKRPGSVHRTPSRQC

For assay [12] the target is unchanged. The assay is described as follows: Cholinergic receptor muscarinic 1 (CHRM1) small molecule agonists, cell-based qHTS assay (AID 1963589). Also: nearly all actives have a fitted effect of over 35% in size. Also: potency is read from the fitted curve at half-maximal effect. The gist of the method: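 Stable CHRM1-CHO cells (human receptor) were incubated 18 h, dye-loaded for 1 h at 37 C and exposed to test compounds for agonist activity, with calcium-dependent fluorescence followed kinetically.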

Assay [13] can be described thus: cAMP Responsive Elements (CRE) small molecule agonists, cell-based qHTS assay (AID 1963590). The essentials:
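FRET-based beta-lactamase readout (LiveBLAzer B/G, 2 h RT) quantified CRE activation in HEK 293T CRE-bla cells after 3 h treatment with DMSO-dissolved compounds.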

Assay [14] addresses Beta-2 adrenergic receptor (Homo sapiens) (UniProt P07550). The assay is described as follows: Adrenergic beta2 receptor (ADRB2) small molecule antagonists, cell-based qHTS assay (AID 1963592). Also: series mostly up to about 92 µM; nearly all actives have a fitted effect of over 50% in size. The essentials: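 Cells (CHO, stable ADRB2 overexpression) incubated 18-20hr at 37C; compounds added from DMSO; agonist mix (1nM isoproterenol, 100uM IBMX, 25uM Ro-20-1724) added; 0.5hr RT; d2-cAMP and anti-cAMP-cryptate added; 1hr RT; 665/615 nm read.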

The target is the same in assay [15]. The assay is described as follows: Adrenergic beta2 receptor (ADRB2) small molecule agonists, cell-based qHTS assay (AID 1963593).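 Also: CHO cells stably overexpressing human ADRB2.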 The essentials:
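CHO cells stably over-expressing ADRB2 were plated overnight at 37C, then dosed with compounds plus a stimulation mix containing 100uM IBMX and 25uM Ro-20-1724 for 0.5hr at room temperature. cAMP was measured by HTRF competition, 1hr.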

The target of assay [16] is D(2) dopamine receptor (Homo sapiens) (UniProt P14416). The assay is described as follows: Dopamine D2 receptor (DRD2) small molecule agonists, cell-based qHTS assay (AID 1963594). Also: nearly all actives have a fitted effect of over 35% in size. The essentials: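 cAMP accumulation in DRD2-HEK293 cells measured by HTRF after 1 h detection; compounds added 10 min before NKH477 (200nM […]) forskolin-analogue stimulation, 30 min at room temperature, with Ro20-1724 present at 0.1 mM final.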
Sequence of D(2) dopamine receptor (Homo sapiens) (P14416 whole entry, looked up): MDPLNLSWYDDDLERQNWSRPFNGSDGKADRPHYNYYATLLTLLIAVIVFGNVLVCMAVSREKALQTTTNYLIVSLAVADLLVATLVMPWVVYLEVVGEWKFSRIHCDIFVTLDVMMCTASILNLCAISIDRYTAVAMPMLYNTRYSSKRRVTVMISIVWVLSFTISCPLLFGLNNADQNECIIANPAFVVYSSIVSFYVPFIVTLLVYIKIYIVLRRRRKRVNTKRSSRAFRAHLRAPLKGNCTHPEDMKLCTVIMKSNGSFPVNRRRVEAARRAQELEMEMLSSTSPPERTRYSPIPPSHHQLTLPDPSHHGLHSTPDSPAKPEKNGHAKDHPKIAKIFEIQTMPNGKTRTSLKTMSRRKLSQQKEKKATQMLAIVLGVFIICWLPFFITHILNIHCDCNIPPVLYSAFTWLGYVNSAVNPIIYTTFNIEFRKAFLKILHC

For assay [17] the target is unchanged. The assay is described as follows: Dopamine D2 receptor (DRD2) small molecule antagonists, cell-based qHTS assay (AID 1963595; active = well fitted inhibition curve with a large enough effect in the signal ratio in the repeat runs, with a control signal flat; the % refers to the signal ratio). The gist of the method: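 Antagonist mode in DRD2-HEK293 cells: after compound addition with 0.1 mM Ro20-1724, cells received quinpirole (12 nM) and NKH477 (200 nM) for 30 min at room temperature; HTRF cAMP read after 1 h detection.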

Assay [18] can be described thus: cAMP Responsive Elements (CRE) small molecule antagonists, cell-based qHTS assay (AID 1963591; active = well fitted inhibition curve with a large enough effect in the signal ratio in the repeat runs, not every such curve was filed as active; the % refers to the signal ratio). The gist of the method:
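qHTS in CRE-bla HEK 293T cells: compound in DMSO, then 0.25 uM NKH477 (final), 3 h at 37 °C/5% CO2; beta-lactamase FRET read-out after 2 h substrate incubation.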

Sequence of Beta-2 adrenergic receptor (Homo sapiens) (P07550 whole entry, looked up): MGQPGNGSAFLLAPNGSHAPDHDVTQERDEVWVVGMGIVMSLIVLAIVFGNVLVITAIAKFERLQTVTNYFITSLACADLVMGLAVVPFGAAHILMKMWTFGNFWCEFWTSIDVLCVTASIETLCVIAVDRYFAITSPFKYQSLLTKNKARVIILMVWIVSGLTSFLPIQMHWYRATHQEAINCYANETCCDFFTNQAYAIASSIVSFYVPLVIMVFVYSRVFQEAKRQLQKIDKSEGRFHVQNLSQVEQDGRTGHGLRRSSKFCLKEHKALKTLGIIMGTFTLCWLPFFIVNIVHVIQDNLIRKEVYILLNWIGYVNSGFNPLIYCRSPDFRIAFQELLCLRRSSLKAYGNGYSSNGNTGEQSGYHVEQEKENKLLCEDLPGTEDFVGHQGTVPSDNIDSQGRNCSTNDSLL
Sequence of KiSS-1 receptor (Homo sapiens) (Q969F8 whole entry, looked up): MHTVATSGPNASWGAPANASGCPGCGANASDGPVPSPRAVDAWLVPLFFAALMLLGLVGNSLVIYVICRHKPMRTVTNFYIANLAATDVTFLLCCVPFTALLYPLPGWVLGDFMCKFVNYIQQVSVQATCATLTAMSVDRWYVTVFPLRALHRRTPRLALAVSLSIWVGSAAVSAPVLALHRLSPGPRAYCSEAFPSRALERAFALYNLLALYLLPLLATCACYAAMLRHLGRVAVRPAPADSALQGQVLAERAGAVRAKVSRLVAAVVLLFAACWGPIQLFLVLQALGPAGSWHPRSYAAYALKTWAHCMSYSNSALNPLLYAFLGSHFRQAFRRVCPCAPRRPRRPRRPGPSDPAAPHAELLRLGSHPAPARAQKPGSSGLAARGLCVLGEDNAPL
Sequence of 5-hydroxytryptamine receptor 2A (Homo sapiens) (P28223 whole entry, looked up): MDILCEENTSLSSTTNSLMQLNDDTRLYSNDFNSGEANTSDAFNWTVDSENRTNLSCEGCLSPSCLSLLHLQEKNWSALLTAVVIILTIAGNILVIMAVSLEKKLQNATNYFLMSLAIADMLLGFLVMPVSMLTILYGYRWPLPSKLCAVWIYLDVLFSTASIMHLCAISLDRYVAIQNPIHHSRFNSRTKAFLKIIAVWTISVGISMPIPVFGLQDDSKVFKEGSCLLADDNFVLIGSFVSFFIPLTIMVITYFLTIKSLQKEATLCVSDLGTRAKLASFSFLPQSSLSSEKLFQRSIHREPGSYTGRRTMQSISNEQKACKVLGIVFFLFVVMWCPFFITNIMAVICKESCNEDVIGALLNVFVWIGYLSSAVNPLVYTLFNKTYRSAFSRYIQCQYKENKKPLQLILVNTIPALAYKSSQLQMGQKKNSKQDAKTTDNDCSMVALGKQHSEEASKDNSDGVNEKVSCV

For `CCCN`, the Potency entry in [1], in assay [2], in [3], in assay [4], in assay [5] and in [6] was “inactive” throughout. For the same compound, the Potency result in assay [7], in assay [8], in assay [9], in assay [10], in assay [11] and in assay [12] was “inactive” in each case. The Potency result in assay [13], in assay [14], in [15], in [16] and in assay [17] was “inactive” throughout.
For the compound `CC(O)CCl` (stereo not given), the Potency entry in assay [1], in [2], in [3], in assay [4], in assay [5] and in assay [6] was “inactive” throughout. For the same compound, the Potency entry in assay [7], in assay [8], in [9], in assay [10], in assay [11] and in assay [12] was “inactive” throughout. Besides, the Potency entry in assay [18], in assay [14], in assay [16] and in assay [17] was “inactive” each time.
With `CCSC(=O)N(CC)C1CCCCC1`, the Potency result in assay [1], in assay [2], in assay [3], in assay [4], in [5] and in assay [6] was “inactive” each time. Further, the Potency entry in assay [7], in assay [8], in assay [9], in assay [10], in assay [11] and in assay [12] was “inactive” each time. Further, the Potency entry in [13], in [18], in assay [14], in assay [16] and in assay [17] was “inactive” each time.
With `CCCCN(CCCC)C(=S)[S-].CCCCN(CCCC)C(=S)[S-].[Zn+2]`, the Potency in [1] was 6.11 µM (active); in [2] it was 1.93 µM (active); in [3], 17.4 µM (active); in assay [7], 3.63 µM (active); in assay [8] it was 25.7 µM (active); in assay [12], 19.5 µM (active). The Potency entry in assay [4], in assay [5], in assay [6], in [9], in assay [10] and in [14] was “inactive” throughout. Moreover, the Potency result in assay [16] and in assay [17] was “inactive” throughout.
With `CCCN(CCC)c1c([N+](=O)[O-])cc(S(C)(=O)=O)cc1[N+](=O)[O-]`, the Potency result in [1], in [2], in assay [3], in [4], in [5] and in assay [6] was “inactive” in each case. The Potency result in [7], in [8], in assay [9], in [10], in assay [12] and in assay [18] was “inactive” each time. Also, the Potency result in assay [14], in assay [15], in assay [16] and in assay [17] was “inactive” throughout. Further, the Potency in [11] is 10.6 µM (active).
In the case of `CN1C(=S)CN=C(c2ccccc2)c2cc(Cl)ccc21`, the Potency result in [1], in assay [2], in assay [3], in [4], in assay [5] and in assay [6] was “inactive” each time. Besides, the Potency result in assay [7], in [8], in assay [9], in assay [10], in [11] and in assay [12] was “inactive” in each case. Moreover, the Potency result in assay [18], in assay [14], in assay [15], in assay [16] and in [17] was “inactive” in each case.
As to `O=C(NC(=O)c1c(F)cccc1F)Nc1ccc(OC(F)(F)C(F)OC(F)(F)F)c(Cl)c1` (stereo not given), the Potency entry in [1], in assay [2], in assay [3], in [4], in [5] and in [6] was “inactive” each time. In addition, the Potency entry in assay [7], in [8], in assay [9], in assay [10], in [11] and in assay [12] was “inactive” throughout. Besides, the Potency entry in [13], in assay [14], in [15], in assay [16] and in assay [17] was “inactive” each time.
Take `O=S(=O)(O)F`: the Potency entry in [1], in assay [2], in assay [3], in assay [4], in assay [5] and in [6] was “inactive” throughout. The Potency result in [7], in assay [8], in assay [9], in [10], in assay [11] and in assay [12] was “inactive” throughout. Besides, the Potency result in assay [13], in assay [18] and in assay [17] was “inactive” in each case.
